Screening data: PubChem BioAssay, Sanford-Burnham Center for Chemical Genomics
Shown is part of a subset that was picked to be rich in hits.
DUSP3 inh – inhibitors of human VHR1 phosphatase (DUSP3); P51452; inhibition, % at 20 µM; actives 0.7% (n = 50,000); recombinant VHR phosphatase, colorimetric substrate read-out; in the data active means inhibition above about 60%
Target sequence (P51452 whole entry, looked up): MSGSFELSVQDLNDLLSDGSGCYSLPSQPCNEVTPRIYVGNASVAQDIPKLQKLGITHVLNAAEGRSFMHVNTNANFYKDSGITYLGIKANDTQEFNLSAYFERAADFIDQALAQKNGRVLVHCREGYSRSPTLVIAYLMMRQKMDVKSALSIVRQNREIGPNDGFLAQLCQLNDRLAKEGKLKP
Numbers without * were called inactive.

SMILES	DUSP3 inh
O=[N+]([O-])c1cccc(C2Nc3ccc(Cl)cc3C3C=CCC32)c1 (stereo unspecified)	2.3
O=C1CC(c2ccc(F)c(Br)c2)c2ccc3ccccc3c2N1 (stereo unspecified)	-7.6
Cc1ccc(N2CCN(/N=C\c3ccccc3F)CC2)cc1	-10.5
COc1cc(C2c3c(c4ccccc4oc3=O)Oc3c2c(=O)oc2ccccc32)cc(OC)c1OC	0.7
CCC(=O)N1c2ccccc2NC2=C(C(=O)CC(c3ccccc3)C2)C1c1ccc([N+](=O)[O-])cc1 (stereo unspecified)	9.6
Cc1ccc(C)n1-c1ccc(C(=O)O)c(O)c1	97.3*
OC(COc1ccc(C23CC4CC(CC(C4)C2)C3)cc1)CN1CCN(c2ccccn2)CC1 (stereo unspecified)	0.5
O=C1c2ccc(-c3nc4ccccc4c(=O)o3)cc2C(=O)N1c1ccc(I)cc1	0.3
CSc1ccc(C2Nc3ccccc3NC3=C2C(=O)CC(c2ccc4c(c2)OCO4)C3)cc1 (stereo unspecified)	-12.6
CCOC(=O)c1sc(NC(=O)c2ccc(C)c([N+](=O)[O-])c2)c(C(=O)OCC)c1C	-18.9
COc1ccccc1CNC(=O)/C=C/c1ccc(Cl)cc1Cl	-0.6
CN1C(=O)/C(=C2\SC(=S)N(C3CCCCC3)C2=O)c2ccccc21	9.8
COc1ccccc1CC(=O)NCc1ccco1	-8.2
O=C(O)C1Nc2ccc([N+](=O)[O-])cc2C2C=CCC12 (stereo unspecified)	96.5*
O=C(O)C(Cc1ccccc1)N1C(=O)/C(=C/c2cccc3ccccc23)SC1=S (stereo unspecified)	-12.6
O=C(CC1SC(=Nc2ccccc2)N(c2ccccc2)C1=O)Nc1cccc(C(=O)O)c1 (stereo unspecified)	12.0
Cc1c(Cl)ccc2c1NC(C(=O)O)C1CC=CC21 (stereo unspecified)	84.2*
CCOC(=O)c1c(NC(=O)c2ccc(C)c([N+](=O)[O-])c2)sc(C(=O)Nc2ccccc2OC)c1C	116.4*
Cc1nnc(NC(=O)CSCCSCC(=O)Nc2nnc(C)s2)s1	-8.6
Cc1cc(/C=N\Nc2ccc([N+](=O)[O-])cn2)c(C)n1-c1ccccc1F	-3.9
COC(=O)c1c(N)sc2c1CCCC2	19.4
COC(=O)c1c(-c2ccc(OC)c(OC)c2)csc1N	-2.9
CCc1ccc(/C=C2\C(=O)NN(c3ccccc3)C2=O)cc1	-16.2
COc1ccccc1N1CCN(C(=O)c2cc3n(n2)C(C(F)(F)F)CC(c2ccc(Cl)c(Cl)c2)N3)CC1 (stereo unspecified)	-15.4
C(=N\n1cnnc1)/c1cccc(OCCOc2ccc(C3CCCCC3)cc2)c1	103.5*
SMILES	DUSP3 inh
O=C(NCc1ccccc1)C(O)(c1ccc(F)cc1)c1ccc(F)cc1	-11.1
Cc1c(C=O)c2ccccc2n1Cc1ccccc1Cl	-4.2
CC(C)C1S/C(=N/N=C/c2ccc(O)cc2)NC1=O (stereo unspecified)	93.0*
COc1ccc(C2CC(=O)C3=C(C2)Nc2ccccc2NC3c2cccc(Br)c2)cc1 (stereo unspecified)	1.0
COc1ccc(N2C(=O)NC(=O)/C(=C/c3ccc(I)o3)C2=O)cc1	106.7*
Cc1ccc(N(CC(=O)NCC(C)C)S(=O)(=O)c2ccc(F)cc2)cc1	-35.0
O=C(Nc1cccc2ccccc12)C1C2CCC3C(CCC21)C3(Cl)Cl (stereo unspecified)	-13.6
O=C(NN=C(/C=C/c1ccccc1)/C=C/c1ccccc1)c1cccnc1	-18.5
O=C(Oc1ccc2c(Cl)c(C(=O)Nc3ccc(F)cc3)sc2c1)c1ccco1	-1.1
O=C1C(Cl)=CC(=NS(=O)(=O)c2ccccc2)C=C1Br	71.8*
Cc1cn(S(=O)(=O)c2ccc3ccccc3c2)cn1	10.7
O=C(O)C1Nc2ccc3ccccc3c2C2C=CCC12 (stereo unspecified)	91.9*
Cc1cc(C)cc(OCC(=O)NCc2cccnc2)c1	3.1
Cc1cc(/C=C2\C(=O)NC(=S)N(c3ccc(Cl)cc3)C2=O)c(C)n1C	4.8
CCOc1ccc(N(CC(=O)NCCSc2ccccc2)S(C)(=O)=O)cc1	17.0
CC(=O)N1c2ccc3ccccc3c2C2C=CCC2C1c1ccc(Br)cc1 (stereo unspecified)	2.0
COc1ccc(C2CC(=O)C3=C(C2)Nc2ccccc2N(C(C)=O)C3c2ccc(OC)c(OC)c2)cc1 (stereo unspecified)	-0.4
O=C1C=C/C(=N\S(=O)(=O)c2ccccc2)C=C1Cl	24.0
Cc1cccc(OCC(=O)Nc2ccc(C)c(C)c2)c1	-5.7
O=C(Nc1ccc(C(=O)c2ccccc2)cc1)c1ccc(Cl)cc1	-3.9
CSc1ccc(C2CC(=O)Nc3c2cc(Br)c2ccccc32)cc1 (stereo unspecified)	27.7
CCOc1ccccc1NC(=O)C1C2CCC3C(CCC21)C3(Cl)Cl (stereo unspecified)	119.3*
Cc1ccc(SCc2cc(=O)n(-c3nc4ccccc4s3)[nH]2)cc1	18.2
CCCOC(=O)c1ccc(NC(=O)/C=C\C(=O)O)cc1	5.7
Cc1ccc(C(C)C)c(OCCOc2ccc(/C=N/n3cnnc3)cc2)c1	-17.4
SMILES	DUSP3 inh
CC1CCc2c(sc(NC(=O)c3ccccc3)c2C(N)=O)C1 (stereo unspecified)	1.5
O=C1CC(c2ccccc2)CC2=C1C(c1ccc(Cl)c(Cl)c1)Nc1ccccc1N2 (stereo unspecified)	-16.6
COc1ccc(C(=O)NCc2cccnc2)c(OC)c1	-40.7
CCCOC(=O)c1c(-c2ccccc2)csc1N	-3.1
COc1ccccc1N1C(=O)C(=Cc2cccn2C)C(=O)NC1=S	76.6*
COC(=O)N1CCN(c2ccc([N+](=O)[O-])cc2)CC1	-6.9
COc1ccccc1N1C(=O)NC(=O)/C(=C\c2cc3ccccc3n2C)C1=O	36.2
Cc1ccccc1-n1c(/C=C/c2ccc(Cl)cc2)nc2ccccc2c1=O	9.9
CCC(Oc1ccccc1)C(=O)NC(C)c1ccccc1 (stereo unspecified)	28.3
